# Reference: the supplement of paper PMC8728848
# About 410 targets per protein were measured; listed, in parts, are those with the strongest signals and a random draw of the rest.
# B1: Flo1 (Saccharomyces cerevisiae), P32768 (protein)
# chain: SGATEACLPAGQRKSGMNINFYQYSLKDSSTYSNAAYMAYGYASKTKLGSVGGQTDISIDYNIPCVSSSGTFPCPQEDSYGNWGCKGMGACSNSQGIAYWSTDLFGFYTTPTNVTLEMTGYFLPPQTGSYTFKFATVDDSAILSVGGATAFNCCAQQQPPITSTNFTIDGIKPWGGSLPPNIEGTVYMYAGYYYPMKVVYSNAVSWGTLPISVTLPDGTTVSDDFEGYVYSFDDDLSQSNCTVPDPSNY
# How the values were obtained:
# Assay in all cases: glycan array binding signal (z-score within array); higher = stronger binding
# Conditions in all cases: glycan notation: IUPAC condensed, linker removed
# [1] = molecular target: Fuc(a1-2)Gal(b1-3)GalNAc(b1-4)[Neu5Ac(a2-3)]Gal(b1-4)Glc
# Method in brief: (§1)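 Glycan array binding is given as a within-array Z-score, which can be read as non-binding when negative. The arrays, 3228 of them, came from the Consortium for Functional Glycomics database and were retained only where the protein sequence was available. Z-scores were averaged across arrays of the same protein sequence at different concentrations or buffers and across linkers.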
# [2] = molecular target: Fuc(a1-2)Gal(b1-3)GlcNAc(b1-2)Man(a1-3)[Fuc(a1-2)Gal(b1-3)GlcNAc(b1-2)Man(a1-6)]Man(b1-4)GlcNAc(b1-4)[Fuc(a1-6)]GlcNAc
# Method in brief: as §1
# [3] = molecular target: Fuc(a1-2)Gal(b1-3)[Fuc(a1-4)]GlcNAc(b1-2)Man(a1-3)[Fuc(a1-2)Gal(b1-3)[Fuc(a1-4)]GlcNAc(b1-2)Man(a1-3)]Man(b1-4)GlcNAc(b1-4)GlcNAc
# Method in brief: as §1
# [4] = molecular target: Fuc(a1-2)Gal(b1-3)[Fuc(a1-4)]GlcNAc(b1-2)Man(a1-3)[Fuc(a1-2)Gal(b1-3)[Fuc(a1-4)]GlcNAc(b1-2)Man(a1-6)]Man(b1-4)GlcNAc(b1-4)GlcNAc
# Method in brief: as §1
# [5] = molecular target: Fuc(a1-2)Gal(b1-4)Fuc(a1-3)]GlcNAc(b1-2)Man(a1-3)[Fuc(a1-2)Gal(b1-4)[Fuc(a1-3)]GlcNAc(b1-2)Man(a1-6)]Man(b1-4)GlcNAc(b1-4)GlcNAc
# Method in brief: as §1
# [6] = molecular target: Fuc(a1-2)Gal(b1-4)[Fuc(a1-3)]GlcNAc(b1-2)Man(a1-3)[Fuc(a1-2)Gal(b1-4)[Fuc(a1-3)]GlcNAc(b1-2)Man(a1-6)]Man(b1-4)GlcNAc(b1-4)GlcNAc
# Method in brief: as §1
# [7] = molecular target: Fuc(a1-2)[Gal(a1-3)]Gal(b1-3)GlcNAc(b1-3)GalNAc
# Method in brief: as §1
# [8] = molecular target: Fuc(a1-2)[Gal(a1-3)]Gal(b1-4)GlcNAc(b1-2)Man(a1-3)[Fuc(a1-2)[Gal(a1-3)]Gal(b1-4)GlcNAc(b1-2)Man(a1-6)]Man(b1-4)GlcNAc(b1-4)[Fuc(a1-6)]GlcNAc
# Method in brief: as §1
# [9] = molecular target: Fuc(a1-2)[Gal(a1-3)]Gal(b1-4)GlcNAc(b1-3)[Fuc(a1-2)[Gal(a1-3)]Gal(b1-4)GlcNAc(b1-6)]GalNAc
# Method in brief: as §1
# [10] = molecular target: Fuc(a1-2)[Gal(a1-3)]Gal(b1-4)[Fuc(a1-3)]Glc
# Method in brief: as §1
# [11] = molecular target: Fuc(a1-2)[GalNAc(a1-3)]Gal
# Method in brief: as §1
# [12] = molecular target: Fuc(a1-2)[GalNAc(a1-3)]Gal(b1-3)GalNAc(a1-3)[Fuc(a1-2)]Gal(b1-4)GlcNAc
# Method in brief: as §1
# [13] = molecular target: Fuc(a1-2)[GalNAc(a1-3)]Gal(b1-4)Glc
# Method in brief: as §1
# [14] = molecular target: Fuc(a1-3)[Gal3S(b1-4)]Glc
# Method in brief: as §1
# [15] = molecular target: Gal(b1-3)GalNAc(a1-3)[Fuc(a1-2)]Gal(b1-4)GlcNAc
# Method in brief: as §1
# [16] = molecular target: Gal(b1-3)GlcNAc(b1-2)Man(a1-3)[GlcNAc(b1-4)][Gal(b1-3)GlcNAc(b1-2)Man(a1-6)]Man(b1-4)GlcNAc(b1-4)GlcNAc
# Method in brief: as §1
# [17] = molecular target: Gal(b1-3)GlcNAc(b1-3)Gal(b1-4)GlcNAc(b1-3)Gal(b1-4)GlcNAc(b1-2)[Gal(b1-3)GlcNAc(b1-3)Gal(b1-4)GlcNAc(b1-3)Gal(b1-4)GlcNAc(b1-6)]Man(a1-6)[Gal(b1-3)GlcNAc(b1-3)Gal(b1-4)GlcNAc(b1-3)Gal(b1-4)GlcNAc(b1-2)Man(a1-3)]Man(b1-4)GlcNAc(b1-4)[Fuc(a1-6)]GlcNAc
# Method in brief: as §1
# [18] = molecular target: Gal(b1-3)GlcNAc(b1-3)Gal(b1-4)[Fuc(a1-3)]GlcNAc
# Method in brief: as §1
# [19] = molecular target: Gal(b1-3)[Fuc(a1-4)]GlcNAc(b1-2)Man
# Method in brief: as §1
# [20] = molecular target: Gal(b1-4)GalNAc(b1-3)[Fuc(a1-2)]Gal(b1-4)GlcNAc
# Method in brief: as §1
# [21] = molecular target: Gal(b1-4)GlcNAc(b1-2)Man(a1-3)[Gal(b1-4)GlcNAc(b1-2)Man(a1-6)]Man(b1-4)GlcNAc(b1-4)GlcNAc
# Method in brief: as §1
# [22] = molecular target: Gal(b1-4)GlcNAc(b1-2)Man(a1-6)[Man(a1-3)]Man(b1-4)GlcNAc(b1-4)GlcNAc
# Method in brief: as §1
# [23] = molecular target: Gal(b1-4)GlcNAc(b1-2)[Gal(b1-4)GlcNAc(b1-4)]Man(a1-3)[Gal(b1-4)GlcNAc(b1-2)Man(a1-6)]Man(b1-4)GlcNAc(b1-4)GlcNAc
# Method in brief: as §1
# [24] = molecular target: Gal(b1-4)GlcNAc(b1-2)[Gal(b1-4)GlcNAc(b1-4)]Man(a1-3)[Gal(b1-4)GlcNAc(b1-2)[Gal(b1-4)GlcNAc(b1-6)]Man(a1-6)]Man(b1-4)GlcNAc(b1-4)GlcNAc
# Method in brief: as §1
# [25] = molecular target: Gal(b1-4)GlcNAc(b1-2)[Gal(b1-4)GlcNAc(b1-4)]Man(a1-3)[GlcNAc(b1-4)][Gal(b1-4)GlcNAc(b1-2)Man(a1-6)]Man(b1-4)GlcNAc(b1-4)GlcNAc
# Method in brief: as §1
# [26] = molecular target: Gal(b1-4)GlcNAc(b1-3)Gal(b1-3)GalNAc
# Method in brief: as §1
# [27] = molecular target: Gal(b1-4)GlcNAc(b1-3)Gal(b1-4)GlcNAc(b1-2)Man(a1-3)[Gal(b1-4)GlcNAc(b1-3)Gal(b1-4)GlcNAc(b1-2)Man(a1-6)]Man(b1-4)GlcNAc(b1-4)[Fuc(a1-6)]GlcNAc
# Method in brief: as §1
binder,measurement,setting,value
B1,glycan array binding signal (z-score),[1],-0.19
same,glycan array binding signal (z-score),[2],1.41
same,glycan array binding signal (z-score),[3],-0.362
same,glycan array binding signal (z-score),[4],2.44
same,glycan array binding signal (z-score),[5],3.01
same,glycan array binding signal (z-score),[6],2.48
same,glycan array binding signal (z-score),[7],2.18
same,glycan array binding signal (z-score),[8],3.01
same,glycan array binding signal (z-score),[9],0.353
same,glycan array binding signal (z-score),[10],-0.047
same,glycan array binding signal (z-score),[11],-0.514
same,glycan array binding signal (z-score),[12],0.065
same,glycan array binding signal (z-score),[13],0.017
same,glycan array binding signal (z-score),[14],0.119
same,glycan array binding signal (z-score),[15],-0.653
same,glycan array binding signal (z-score),[16],1.05
same,glycan array binding signal (z-score),[17],2.69
same,glycan array binding signal (z-score),[18],-0.364
same,glycan array binding signal (z-score),[19],2.33
same,glycan array binding signal (z-score),[20],0.699
same,glycan array binding signal (z-score),[21],-0.067
same,glycan array binding signal (z-score),[22],0.098
same,glycan array binding signal (z-score),[23],-0.087
same,glycan array binding signal (z-score),[24],0.251
same,glycan array binding signal (z-score),[25],0.797
same,glycan array binding signal (z-score),[26],-0.714
same,glycan array binding signal (z-score),[27],8.23
